Only a selection was taken, and hits are over-represented in it overall.
IL1B secr inh – blocks inflammasome-driven IL-1 beta release; THP-1 LPS/ATP IL-1B secretion, AlphaLISA, 16 h; hits give low values; 360,000 compounds, 4.7% hits; AID 743279; activity change, % at 57.5 µM; in the data active = activity change below about -50%; inconclusive = mostly about -30% to -49%
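Secreted IL-1B measured by AlphaLISA bead assay after 16 h compound exposure of THP-1 cells; compounds (final up to 57.5 uM) added 1 h before LPS (250 ng/mL) and ATP (1.25 mM) stimulation; lower signal means less secretion.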
HT1080 IDH1KD tx – kills HT-1080 cells with IDH1 knockdown. HT-1080 IDH1 knockdown viability, ATP luminescence, 48 h. Potency, µM (doses to about 46.1 µM), usual class: cytotoxic. 360,000 compounds, 2% hits
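IDH1KD HT-1080 cells, 750/well, RPMI + 5% FBS; compound pinned after 2 h settling; 48 h, 37 °C; CellTiter-Glo luminescence; % activity normalised to DMSO and no-cell wells; curves fitted, classed by r2 and efficacy.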
HT1080-NT tox – kills 2HG-producing HT-1080-NT fibrosarcoma cells | HT-1080-NT fibrosarcoma viability, CellTiter-Glo ATP luminescence, 48 h | AID 686970 | 360,000 compounds, 1.6% hits | Potency, µM (top dose mostly 46.1 µM), usual class: cytotoxic;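 note: NT is the 2HG producing partner of a matched IDH1 knockdown line; nearly all actives have a fitted effect of over 55% in size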
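750 cells/well, RPMI + 5% FBS; 2 h settle, compound pin-transfer, 48 h at 37 degrees C. CellTiter-Glo 10 min RT, luminescence. Normalized to DMSO and media-only wells.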
DT40 TDP1 CPT – DT40-hTDP1 cell growth loss with CPT | Potency, µM (doses to about 46.2 µM), hits mostly inhibitors | AID 686979 | 420,000 compounds, 12% hits | chicken DT40 Tdp1-/-;hTDP1 cells + 20 nM CPT, ATP luminescence, 48 h; note: nearly all actives have a fitted effect of over 55% in size
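Cell growth measured by CellTiter-Glo luminescence after a minimum 48 h, 37 C compound exposure with 20 nM CPT in Tdp1-knockout DT40 cells stably expressing hTDP1, seeded 400/well; qHTS titration format.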
TDP1 cell noCPT – qHTS for Inhibitors of human tyrosyl-DNA phosphodiesterase 1 (TDP1): qHTS in cells in absence of CPT; AID 686978, 2013; DT40 Tdp1-/- hTDP1 cells, no CPT, ATP luminescence, 48 h; 420,000 compounds, 15% hits; Potency, µM (highest dose often 46.2 µM), usual class: inhibitors; note: nearly all actives have a fitted effect of over 55% in size
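Camptothecin absent (DMSO only). Human TDP1-complemented DT40 knockout cells, 400 cells/well, 37 °C for minimum 48 hr; ATP measured via CellTiter-Glo, 30 min dark incubation, luminescence.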
ALOX12 inh – inhibitors of human 12S-lipoxygenase ALOX12; 580,000 compounds, 1.1% hits; purified 12hLO, xylenol orange hydroperoxide absorbance; P18054; Potency, µM (doses to about 108 µM), hits mostly inhibitors
Target sequence (P18054 whole entry, looked up): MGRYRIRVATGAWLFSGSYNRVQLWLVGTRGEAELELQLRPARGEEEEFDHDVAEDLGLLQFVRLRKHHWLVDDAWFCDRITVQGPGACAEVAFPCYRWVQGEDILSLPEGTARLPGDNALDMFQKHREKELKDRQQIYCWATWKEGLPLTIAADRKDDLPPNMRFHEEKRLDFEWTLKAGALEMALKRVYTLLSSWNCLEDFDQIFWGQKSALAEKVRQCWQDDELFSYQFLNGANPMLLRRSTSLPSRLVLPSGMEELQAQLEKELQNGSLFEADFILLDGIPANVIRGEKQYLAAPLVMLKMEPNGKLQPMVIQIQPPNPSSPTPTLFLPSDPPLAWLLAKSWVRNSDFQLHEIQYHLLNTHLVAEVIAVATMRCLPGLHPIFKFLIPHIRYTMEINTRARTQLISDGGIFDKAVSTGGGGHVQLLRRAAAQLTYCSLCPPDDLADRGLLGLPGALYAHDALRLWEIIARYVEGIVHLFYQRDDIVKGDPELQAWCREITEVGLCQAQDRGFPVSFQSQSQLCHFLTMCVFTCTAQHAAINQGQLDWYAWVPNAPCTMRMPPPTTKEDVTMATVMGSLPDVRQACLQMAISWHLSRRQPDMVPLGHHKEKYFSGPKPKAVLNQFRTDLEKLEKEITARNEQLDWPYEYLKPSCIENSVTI
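Hydroperoxide product was detected by ferrous iron/xylenol orange as the 573 to 405 nm absorbance ratio. Arachidonic acid at 40 uM (final) was turned over for 30 min at room temperature by 150 nM human 12hLO, pH 7.0 Hepes buffer, after 15 min compound preincubation.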
Hits are given with their value; 0 = inactive; ? = inconclusive; - = no result given; [ ] = another dose, or the depositor's remark. Unless noted, calls come from the whole dose curve; as a rule, active = well fitted curve in the direction sought with a large enough effect; inconclusive = small, poorly fitted or top-dose-only effect, or another doubt; inactive = no such curve, though single readings can be large; an effect the other way counts as inactive or inconclusive.

SMILES | IL1B secr inh | HT1080 IDH1KD tx | HT1080-NT tox | DT40 TDP1 CPT | TDP1 cell noCPT | ALOX12 inh
O=C(CC[C@@H]1CNC(=O)[C@@H]2C[C@H](NC(=O)c3cccc(F)c3)CN12)NCc1cccnc1 | - | - | - | - | - | 0
COc1cccc(NC(=O)CN(C)C(=O)/C=C/c2ccc3ccccc3n2)c1 | -77.2 | 0 | 0 | 0 | 0 | ?
COC(=O)Cn1c(=NC(=O)c2cccc(OC)c2)sc2cc(OC)ccc21 | 0 | 0 | 0 | 0 | 23µM | 0
CCOc1cc(C(=O)Nc2ccc(N3CCOCC3)cc2)cc(Br)c1OC | 0 | ? | ? | ? | 26µM | 0
O=C(Nc1ccc2nc(-c3cccs3)[nH]c2c1)c1cccs1 | 0 | ? | ? | ? | 23µM | 0
COc1ccc(N(C(=O)/C=C/C(=O)Nc2cc(C)on2)C(C(=O)NC2CCCC2)c2ccccc2C)cc1 (configuration not stated) | -87 | ? | ? | ? | 21µM | 0
CCCCC(=O)Nc1nc(C)c(-c2csc(Nc3cc(Cl)ccc3OC)n2)s1 | 0 | 0 | 0 | ? | ? | 0
O=C(Nc1cccc(-c2nnc(-c3ccco3)o2)c1)c1ccccc1 | -77.7 | 0 | 0 | ? | ? | 0
CCN(C[C@H]1N[C@@](CC)(C(=O)OC)[C@H]2C(=O)N(Cc3ccccc3)C(=O)[C@@H]12)C(=O)c1ccc(F)cc1 | 0 | 0 | 0 | 0 | ? | ?
COCCNc1nc(Oc2ccc(C(N)=O)cc2)c2sccc2n1 | 0 | 0 | 0 | ? | ? | 0
COc1ccc(Sc2ccc(-c3nc4cnccn4c3NC3CCCCC3)cc2OC)cc1 | ? | 0 | 0 | 15µM | 13µM | 0
O=C(CSc1nc2c(cnn2-c2ccc(F)cc2)c(=O)[nH]1)Nc1ccc(Br)cc1 | - | - | - | 0 | 0 | 0
CSc1nc(C)c2c(n1)N(c1ccc(F)cc1)CC2 | 0 | 0 | 0 | 0 | ? | 0
COc1cccc(-c2noc(C3CCCN(C(=O)c4cccc(F)c4)C3)n2)c1 (configuration not stated) | 0 | 0 | 0 | ? | ? | 0
C=CCS/C(N)=N\N=C\c1cc(Br)cc([N+](=O)[O-])c1O | 0 | 0 | 0 | ? | 7.31µM | 0
O=C(c1cccs1)N1CCC(n2cc(-c3nc(-c4ccccc4)no3)nn2)CC1 | - | - | - | - | - | 0
O=C(Cc1nc(-c2ccc([N+](=O)[O-])cc2)cs1)Nc1ccccc1 | 0 | 0 | 0 | 22µM | 16µM | 0
CCOC(=O)c1ccccc1NC(=O)CSc1ncc(C(=O)OCC)c(N)n1 | 0 | 0 | 0 | ? | ? | ?
C=CCN(C)CCCCCCOc1ccc(C(=O)c2ccc(Br)cc2)c(F)c1 | - | - | - | 5µM | 5µM | -
CC1=C(C)/C(=N\OS(=O)(=O)c2ccc(C)cc2)C=CC1=O | -103 | 6.5µM | 13µM | 0.58µM | 0.65µM | ?
CCOC(=O)C1=C[C@@H](C(C)(C)C)N(S(=O)(=O)c2ccc(OC)cc2)[C@H]1c1ccccc1 | 0 | ? | ? | 18.4µM | ? | 0
CCOc1cc(C(=O)N2CCc3c([nH]c4ccccc34)C2c2ccccc2)cc(OCC)c1OCC (configuration not stated) | - | - | - | 6.5µM | 5.8µM | 0
C[C@H](O)[C@@H]1CN2CCc3ccc(N4CCOCC4)cc3[C@@H]2C[C@@H]1N(C)C(=S)NCCc1ccccc1 | - | - | - | - | - | 0
CC(=O)Nc1ccc(S(=O)(=O)N(Cc2ccccc2)c2ccccc2)cc1 | 0 | ? | 0 | 0 | ? | 0
CCOc1ccccc1N1CCN(C(=O)c2cc(C)oc2C)CC1 | 0 | ? | 0[9.24 µM] | 18.4µM | 23.1µM | 0
CC1CCN(C(=O)Cn2cc(SCC(=O)Nc3ccccc3C(F)(F)F)c3ccccc32)CC1 | - | - | - | ? | 21µM | 0
CCC(=O)Nc1cccc(NC(=O)c2cnn(-c3ccccc3F)c2C)c1C | - | - | - | - | - | 0
O=C(NCc1ccc2c(c1)CCN2C(=O)c1ccc(Cl)cc1)c1cccc(F)c1 | - | - | - | 0 | 0 | 0
CCO[C@H]1OC(C(=O)N2CCCCCCC2)=C[C@@H](c2csc3ccccc23)[C@@H]1CCCO | 0 | 0 | 0 | 0 | 0 | 0

High-throughput results: PubChem, National Center for Advancing Translational Sciences (NCATS)
